# Measured values reported in PubChem BioAssay (NCATS).
# Where “and” joins values, the source holds several entries; their conditions need not be identical. Equal entries are not always repeated. Inconclusive results are not listed. Entries that show only a call come without a potency. More than one record can exist for a structure, and the calls need not agree. Calls of active or inactive are those of the source. Calls follow the shape of the dose curve; as a rule, active = well fitted curve in the direction sought with a large enough effect; inconclusive = small, poorly fitted or top-dose-only effect, or another doubt; inactive = no such curve, though single readings can be large; an effect the other way counts as inactive or inconclusive.
# Tests used:
# [1] = target: Glutathione peroxidase 1 (Homo sapiens) (UniProt P07203); assay: Primary qHTS Assay for Inhibitors of Recombinant Selenoprotein Glutathione Peroxidase 1 (GPX1) (AID 1845191); also: nearly all actives have a fitted effect of over 65% in size; also: potency is read from the fitted curve at half-maximal effect
# In short: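 GR-coupled assay: compounds preincubated 30 min at room temperature with GPX1, then reaction started with CHP; final 10 nM GPX1, 1 mM GSH, 0.5 mM CHP, 0.5 mM NADPH, 100 nM GR, 0.01% BSA, pH 7.5 Tris buffer. NADPH fluorescence (340/450 nm) read at 0 and 15 min.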
# [2] = target: Metallo-beta-lactamase type 2 (Klebsiella pneumoniae) (UniProt C7C422); assay: qHTS to identify inhibitors of the New Delhi Metallo-beta-lactamase (NDM): assay validation screen against the NCATS LOPAC Collection (AID 1794843);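 also: nitrocefin turnover by NDM-1 measured as 485 nm absorbance at plateau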
# In short: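 Nitrocefin hydrolysis (50 uM substrate stock) by NDM-1, 2 nM final, was followed by 485 nm absorbance after compound preincubation; buffer was 50 mM HEPES pH 7.0, 1 uM ZnSO4, 0.01% Tween20.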
# [3] = target: Phospholipid hydroperoxide glutathione peroxidase GPX4 (Homo sapiens) (UniProt P36969); assay: Primary qHTS Assay for Inhibitors of Recombinant Selenoprotein Glutathione Peroxidase 4 (GPX4) (AID 1845192); also: nearly all actives have a fitted effect of over 65% in size; also: potency is read from the fitted curve at half-maximal effect
# In short: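 GR-coupled assay: recombinant GPX4 preincubated 30 min with compound at room temperature; final 200 nM GPX4, 1 mM GSH, 0.5 mM cumene hydroperoxide, 0.5 mM NADPH, 100 nM GR, 0.01% BSA, pH 7.5 Tris. NADPH fluorescence (340/450 nm) read at 0 and 15 min.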
# [4] = Quantitative High-Throughput drug screen in 47 multiple myeloma cell lines against the NCATS MIPE library collection: FR4_PLB cell viability assay (AID 1918924; also: nearly all actives have a fitted effect of over 35% in size; also: potency is read from the fitted curve at half-maximal effect)
# In short: (§1)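 Myeloma cell lines, 500 cells per well, exposed to MIPE 4.0 library compounds for 48 h at 37C, 5% CO2. Viability from ATP by CellTiter-Glo luminescence; normalised to DMSO (100%) and media-only (0%) wells.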
# [5] = Quantitative High-Throughput drug screen in 47 multiple myeloma cell lines against the NCATS MIPE library collection: EJM_DSMZ cell viability assay (AID 1918926; also: nearly all actives have a fitted effect of over 30% in size; also: potency is read from the fitted curve at half-maximal effect)
# In short: (§2)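 Primary qHTS used for cherry-picking: cells at 500/well, library compounds for 48 h (37C, 5% CO2), luminescent ATP assay.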
# [6] = Quantitative High-Throughput drug screen in 47 multiple myeloma cell lines against the NCATS MIPE library collection: KHM11_PLB cell viability assay (AID 1918962); also: nearly all actives have a fitted effect of over 35% in size; also: potency is read from the fitted curve at half-maximal effect
# In short: as §1
# [7] = HepG2 viability counterscreen (readout 2: ATP content) against the NCATS DSHEA and TCM libraries (AID 1794840);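 also: HepG2 cells exposed to substances for about 24 h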
# In short: (§3)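 Cytotoxicity was assessed in HepG2 cells plated at 1,000 cells/well and exposed for about 24 hours to a concentration series. Protease activity and ATP content were measured sequentially in each well.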
# [8] = HepG2 viability counterscreen (readout 1: protease activity) against the NCATS DSHEA and TCM libraries (AID 1794841);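 also: cells exposed to compounds for about 24 h before the protease read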
# In short: as §3
# [9] = Quantitative High-Throughput drug screen in 47 multiple myeloma cell lines against the NCATS MIPE library collection: Delta47_JCRB cell viability assay (AID 1918925; also: nearly all actives have a fitted effect of over 45% in size; also: potency is read from the fitted curve at half-maximal effect)
# In short: as §2
# [10] = Quantitative High-Throughput drug screen in 47 multiple myeloma cell lines against the NCATS MIPE library collection: ARD_JJKsccE7 cell viability assay (AID 1918929; also: potency is read from the fitted curve at half-maximal effect)
# In short: as §2
# [11] = Quantitative High-Throughput drug screen in 47 multiple myeloma cell lines against the NCATS MIPE library collection: Karpas620_DSMZ cell viability assay (AID 1918959); also: nearly all actives have a fitted effect of over 30% in size; also: potency is read from the fitted curve at half-maximal effect
# In short: as §1
# [12] = Quantitative High-Throughput drug screen in 47 multiple myeloma cell lines against the NCATS MIPE library collection: KMM1_JCRB cell viability assay (AID 1918960); also: nearly all actives have a fitted effect of over 30% in size; also: potency is read from the fitted curve at half-maximal effect
# In short: (§4)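 Luminescence from CellTiter-Glo, taken after 5 min at room temperature, reports cellular ATP as viability. Cells (500 per well) had been treated 48 h at 37 °C with MIPE 4.0 compounds, scaled between DMSO and medium-only controls.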
# [13] = Quantitative High-Throughput drug screen in 47 multiple myeloma cell lines against the NCATS MIPE library collection: JIM3_ECACC cell viability assay (AID 1918963; also: nearly all actives have a fitted effect of over 35% in size; also: potency is read from the fitted curve at half-maximal effect)
# In short: as §1
# [14] = target: Luciferin 4-monooxygenase (Photinus pyralis) (UniProt P08659); assay: Primary firefly luciferase (FLuc) qHTS assay for identification of artifact compounds. (AID 1845220); also: nearly all actives have a fitted effect of over 60% in size
# In short: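 D-luciferin and ATP (10 uM each, final) in Tris acetate buffer pH 7.6 were incubated with compounds for 15 min at room temperature. The reaction was started with 10 nM Photinus pyralis luciferase and luminescence read after 5 min. Percent inhibition was fitted to a 4-parameter Hill equation.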
# [15] = Primary fluorescence-based thiol-reactive (MSTI) qHTS assay for identification of artifact compounds. (AID 1845221);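 also: thiol-reactive compounds lower the probe fluorescence signal; nearly all actives have a fitted effect of over 65% in size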
# In short: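 Reactivity toward the thiol probe MSTI (4 uM) is scored by fluorescence at Ex/Em 525/598 nm after 1 h at room temperature. Acetyl-MSTI and MSTI define the activity scale.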
# [16] = test system: Nanoluciferase (engineered Oplophorus gracilirostris luciferase); assay: Primary Nanoluciferase (NLuc) qHTS assay for identification of artifact compounds. (AID 1845222)
# In short: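 Diluted conditioned medium from NLuc-expressing S16 cells treated with compounds for 15 min at room temperature, then Nano-Glo substrate added; luminescence read after 5 min. Percent inhibition versus no-enzyme and DMSO controls fitted to 4-parameter Hill equation.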
# [17] = Primary redox qHTS assay for identification of artifact compounds. (AID 1845223)
# In short: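 Amplex Red (25 uM) and HRP (250 mU/mL) in HBSS, with compounds for 15 min, then 250 uM DTT for 30 min, room temperature, dark. Fluorescence 525/598 nm read; normalized to DMSO and 10 uM DA3003; Hill fit.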
# [18] = Quantitative High-Throughput drug screen in 47 multiple myeloma cell lines against the NCATS MIPE library collection: AMO1_DSMZ cell viability assay (AID 1918927; also: nearly all actives have a fitted effect of over 30% in size; also: potency is read from the fitted curve at half-maximal effect)
# In short: as §2
# [19] = Quantitative High-Throughput drug screen in 47 multiple myeloma cell lines against the NCATS MIPE library collection: Karpas417_ECACC cell viability assay (AID 1918961); conditions: Karpas417 myeloma viability, CellTiter-Glo ATP luminescence, 48 h; viability (% of DMSO): at 45.8 µM (top of the series) unless noted; also: potency is read from the fitted curve at half-maximal effect
# In short: as §1
# [20] = Quantitative High-Throughput drug screen in 47 multiple myeloma cell lines against the NCATS MIPE library collection: ARP1_JJKsccF8 cell viability assay (AID 1918928; also: nearly all actives have a fitted effect of over 40% in size; also: potency is read from the fitted curve at half-maximal effect)
# In short: as §4
# Chain of Metallo-beta-lactamase type 2 (Klebsiella pneumoniae) (C7C422 whole entry, looked up): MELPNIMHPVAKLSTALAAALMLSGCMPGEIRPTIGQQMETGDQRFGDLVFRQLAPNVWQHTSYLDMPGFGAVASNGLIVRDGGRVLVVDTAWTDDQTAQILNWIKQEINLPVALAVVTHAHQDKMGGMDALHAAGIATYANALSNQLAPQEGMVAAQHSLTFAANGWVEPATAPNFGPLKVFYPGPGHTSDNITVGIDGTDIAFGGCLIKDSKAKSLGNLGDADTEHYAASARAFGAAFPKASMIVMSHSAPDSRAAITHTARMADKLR
# Chain of Phospholipid hydroperoxide glutathione peroxidase GPX4 (Homo sapiens) (P36969 whole entry, looked up): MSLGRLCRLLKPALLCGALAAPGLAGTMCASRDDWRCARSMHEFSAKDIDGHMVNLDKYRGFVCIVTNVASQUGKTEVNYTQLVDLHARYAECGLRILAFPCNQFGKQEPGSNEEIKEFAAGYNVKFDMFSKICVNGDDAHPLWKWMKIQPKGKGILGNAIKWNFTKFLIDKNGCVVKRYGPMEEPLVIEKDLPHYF
# Chain of Glutathione peroxidase 1 (Homo sapiens) (P07203 whole entry, looked up): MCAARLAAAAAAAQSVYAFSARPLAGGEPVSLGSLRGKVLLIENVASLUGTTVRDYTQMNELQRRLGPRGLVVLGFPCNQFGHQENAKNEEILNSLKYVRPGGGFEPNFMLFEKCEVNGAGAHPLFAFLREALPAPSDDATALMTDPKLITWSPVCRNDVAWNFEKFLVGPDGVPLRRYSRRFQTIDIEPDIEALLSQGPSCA
smiles,measurement,setting,value
C[C@]12CCC(=O)C=C1CC[C@@H]1[C@@H]2[C@@H](O)C[C@@]2(C)[C@H]1CC[C@]2(O)C(=O)CO,Potency,[1],inactive
C/C(=C\C(=O)Nc1ccccc1C(=O)O)c1ccc2ccccc2c1,Potency,[1],inactive
C1COC(NC(C2CC2)C2CC2)=N1,outcome,[2],inactive
same,Potency,[1],inactive
same,Potency,[3],inactive
same,Potency,[4],inactive
same,Potency,[5],inactive
same,Potency,[6],inactive
NC(=O)c1cnccn1,outcome,[7],inactive
same,outcome,[8],inactive
same,outcome,[2],inactive
same,Potency,[1],inactive
same,Potency,[4],inactive
same,Potency,[9],inactive
same,Potency,[5],inactive
same,Potency,[10],inactive
same,Potency,[11],inactive
same,Potency,[12],inactive
same,Potency,[13],inactive
O=c1[nH]c(-c2ccc(C(F)(F)F)cc2)nc2c1CSCC2,Potency,[1],inactive
same,Potency,[3],inactive
same,Potency,[14],inactive
same,Potency,[15],inactive
same,outcome,[16],inactive
same,outcome,[17],inactive
same,Potency,[4],inactive
same,Potency,[18],inactive
same,Potency,[10],inactive
same,Potency,[11],inactive
same,Potency,[12],inactive
same,Potency,[13],inactive
Cc1cnc(NC(=O)C2=C(O)c3ccccc3S(=O)(=O)N2C)s1,outcome,[2],inactive
same,Potency,[3],inactive
same,Potency,[9],inactive
same,Potency,[5],inactive
same,Potency,[12],inactive
same,Potency,[13],inactive
COc1c(Cl)cc2c([nH]c3cnccc32)c1NC(=O)c1cccnc1C,Potency,[1],inactive
same,Potency,[3],inactive
same,Potency,[14],inactive
same,Potency,[15],inactive
same,outcome,[16],inactive
same,outcome,[17],inactive
same,Potency,[9],2.96 µM (active)
same,Potency,[5],3.72 µM (active)
same,Potency,[18],5.26 µM (active)
same,Potency,[19],16.6 µM (active)
same,Potency,[6],2.96 µM (active)
same,Potency,[13],inactive
NCCCC(N)(C(=O)O)C(F)F (centres undefined),outcome,[2],inactive
same,Potency,[1],inactive
same,Potency,[3],inactive
same,Potency,[4],16.6 µM (active)
same,Potency,[5],inactive
same,Potency,[11],inactive
same,Potency,[6],inactive
same,Potency,[13],13.2 µM (active)
COc1ccccc1[C@H](c1cccc2ccccc12)[C@@](C)(C#N)C(=O)N1CCC(c2cccc(C(F)(F)F)c2)CC1,Potency,[1],inactive
same,Potency,[3],inactive
same,Potency,[14],inactive
same,Potency,[15],inactive
same,outcome,[16],inactive
same,outcome,[17],inactive
same,Potency,[9],8.33 µM (active)
same,Potency,[5],13.2 µM (active)
same,Potency,[20],8.33 µM (active)
same,Potency,[10],4.18 µM (active)
same,Potency,[6],6.62 µM (active)
same,Potency,[13],9.35 µM (active)
CN(C(=O)c1ccc(F)cc1C(F)(F)F)C1CCN(c2nnc(-c3ccnn3C)c3ccccc23)CC1,Potency,[1],inactive
same,Potency,[3],inactive
same,Potency,[14],inactive
same,Potency,[15],inactive
same,outcome,[16],inactive
same,outcome,[17],inactive
CN(C)C(=O)c1ccc(S(=O)(=O)c2ccc(NC(=O)[C@@](C)(O)C(F)(F)F)c(Cl)c2)cc1,Potency,[1],inactive
same,Potency,[3],inactive
same,Potency,[14],inactive
same,Potency,[15],inactive
same,outcome,[16],inactive
same,outcome,[17],inactive
same,Potency,[9],10.5 µM (active)
same,Potency,[5],23.5 µM (active)
COc1cc(Nc2ncc3c(n2)-c2ccc(Cl)cc2C(c2c(F)cccc2OC)=NC3)ccc1C(=O)O,Potency,[1],inactive
same,Potency,[3],inactive
same,Potency,[14],inactive
same,Potency,[15],inactive
same,outcome,[16],inactive
same,outcome,[17],inactive
same,Potency,[4],inactive
same,Potency,[5],inactive
N[C@@H]1CONC1=O,outcome,[2],inactive
same,Potency,[1],inactive
same,Potency,[3],inactive
same,Potency,[4],inactive
same,Potency,[9],inactive
same,Potency,[5],inactive
same,Potency,[12],inactive
same,Potency,[19],inactive
same,Potency,[13],inactive
CC(C)c1onc(-c2c(Cl)cccc2Cl)c1COc1ccc(/C=C/c2cccc(C(=O)O)c2)c(Cl)c1,Potency,[1],inactive
CNCc1ccc(-c2[nH]c3cc(F)cc4c3c2CCNC4=O)cc1,Potency,[1],20.2 µM (active)
same,Potency,[3],11.4 µM (active) and 12.8 µM (active) and 15.8 µM (active)
same,Potency,[14],inactive
same,Potency,[15],inactive
same,outcome,[16],inactive
same,outcome,[17],inactive
same,Potency,[4],inactive
same,Potency,[9],inactive
same,Potency,[5],inactive
same,Potency,[18],8.33 µM (active)
same,Potency,[11],inactive
CCCS(=O)(=O)Nc1ccc(F)c(C(=O)c2c[nH]c3ncc(Cl)cc23)c1F,Potency,[1],inactive
same,Potency,[3],inactive
same,Potency,[14],inactive
same,Potency,[15],inactive
same,outcome,[16],inactive
same,outcome,[17],inactive
same,Potency,[5],inactive
same,Potency,[11],20.9 µM (active)
same,Potency,[12],16.6 µM (active)
same,Potency,[13],16.6 µM (active)
O=C1CCC(N2C(=O)c3ccccc3C2=O)C(=O)N1 (centres undefined),outcome,[2],inactive
same,Potency,[1],inactive
same,Potency,[3],inactive
same,Potency,[4],inactive
same,Potency,[9],inactive
same,Potency,[5],inactive
same,Potency,[20],0.0662 µM (active)
same,Potency,[10],inactive
same,Potency,[12],inactive
same,Potency,[6],inactive
same,Potency,[13],inactive
COc1nc(-c2ccc3c(c2)OCO3)n(-c2ccc(NC(=O)CSc3ccccc3)cc2)n1,Potency,[1],inactive
same,Potency,[3],inactive
same,Potency,[14],inactive
same,Potency,[15],inactive
same,outcome,[16],inactive
same,outcome,[17],inactive
same,Potency,[4],inactive
same,Potency,[9],inactive
same,Potency,[5],inactive
same,Potency,[20],inactive
same,Potency,[10],inactive
same,Potency,[11],inactive
same,Potency,[12],inactive
same,Potency,[19],inactive
same,Potency,[6],inactive
same,Potency,[13],inactive
Nc1nc2c(ncn2COCCO)c(=O)[nH]1,Potency,[1],inactive
same,Potency,[3],inactive
same,Potency,[4],inactive
same,Potency,[5],inactive
same,Potency,[20],inactive
same,Potency,[11],inactive
same,Potency,[12],inactive
same,Potency,[6],inactive
same,Potency,[13],inactive
C[C@]1(c2nc3c(C(N)=O)cccc3[nH]2)CCCN1,Potency,[1],inactive
same,Potency,[3],inactive
same,Potency,[4],inactive
same,Potency,[5],inactive
same,Potency,[11],inactive
same,Potency,[12],inactive
same,Potency,[6],18.7 µM (active)
CC(C)(Sc1ccc(CCN(CCCCC2CCCCC2)C(=O)NC2CCCCC2)cc1)C(=O)O,Potency,[1],inactive
same,Potency,[3],inactive and 6.4 µM (active)
same,Potency,[14],inactive
same,Potency,[15],inactive
same,outcome,[16],inactive
same,outcome,[17],inactive
same,Potency,[18],inactive
same,Potency,[12],inactive
same,Potency,[13],inactive
